High-throughput results as filed in PubChem.
This is a sample that favours compounds with a hit; in the whole collection about 3.7% have one here.
Rv3671c protease: Rv3671c serine protease inhibitors, primary screen, biochemical, fluorescence polarization, M. tuberculosis H37Rv; 320,000 tested, 0.048% active; AID 2606, 2010; P9WHR9; inhibition, % at 5.96 µM; in the data active = inhibition above about 38%;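 note: extracellular domain of Rv3671c used as enzyme; 0% = enzyme with DMSO and 100% = no enzyme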
UGM FP inh: M. tuberculosis UGM enzyme inhibitors, primary screen, biochemical, fluorescence polarization, single point; 320,000 tested, 0.06% active; UDP-galactopyranose mutase (Mycobacterium tuberculosis (strain ATCC 25618 / H37Rv)), …; inhibition, % at 10 µM; purified UGM, fluorescence polarization probe displacement; AID 504406, 2011; in the data active = inhibition above about 10%, passing the limit was not always enough
Target sequence (P9WIQ1 whole entry, looked up): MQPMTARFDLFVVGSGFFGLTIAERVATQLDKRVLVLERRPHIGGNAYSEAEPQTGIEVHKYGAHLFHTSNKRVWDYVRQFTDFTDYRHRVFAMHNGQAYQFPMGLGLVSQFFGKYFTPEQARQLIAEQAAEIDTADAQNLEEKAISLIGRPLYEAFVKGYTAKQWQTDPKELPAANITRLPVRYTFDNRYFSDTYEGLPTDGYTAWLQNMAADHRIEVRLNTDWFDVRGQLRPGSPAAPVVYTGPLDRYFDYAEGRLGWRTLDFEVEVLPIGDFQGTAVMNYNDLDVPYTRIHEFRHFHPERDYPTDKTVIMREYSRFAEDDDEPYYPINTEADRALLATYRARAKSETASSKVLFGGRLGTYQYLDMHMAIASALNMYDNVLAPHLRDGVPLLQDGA
FadD28 FP inh: inhibitors of FadD28 bisubstrate probe binding, primary screen, biochemical, fluorescence polarization, single point | Mycobacterium tuberculosis FadD28 fatty-acid-AMP ligase | inhibition, % at 12.5 µM | 360,000 tested, 0.22% active | AID 588549, 2011; in the data active = inhibition above about 8.5%, passing the limit was not always enough
Mtb bLac sens: beta-lactam sensitization of Mtb H37Rv, H37Rv; M. tuberculosis H37Rv growth with meropenem, percent inhibition; inhibition, % at 25 µM; 330,000 tested, 0.27% active; AID 434955, 2010; call rule not given here;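 note: growth measured after seven days incubation then overnight dye step; 0% = bacteria only wells and 100% = bacteria with antibiotic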
FBA Mtb inh: Mtb FBA enzyme inhibitors, primary screen, biochemical, fluorescence, strain H37Rv; inhibition, % at 1 µM; Fructose-bisphosphate aldolase (Mycobacterium tuberculosis (strain ATCC 25618 / H37Rv)), …; purified M. tuberculosis FBA, fluorescence read-out; 360,000 tested, 2.3% active;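 note: 0% = vehicle and 100% = reference inhibitor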
GDH-TPI counter-1: GDH-TPI coupling enzyme inhibitors, primary screen, artefact control for M. tuberculosis FBA inhibitor project, biochemical, absorbance, full deck; GDH-TPI coupled enzyme counterscreen, NADH absorbance; inhibition, % at 4.8 µM; 360,000 tested, 1.2% active; AID 588335, 2011; in the data active = inhibition above about 30%;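 note: 0% = DMSO wells and 100% = wells lacking the enzyme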
Mtb FBA confirm: M. tuberculosis aldolase blockers, biochemical, fluorescence, strain H37Rv, confirmation; 5,600 tested, 78% active; AID 651616, 2012; inhibition, % at 1 µM; shares compounds with FBA Mtb inh; purified M. tuberculosis FBA, fluorescence read-out;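 note: 0% = vehicle wells and 100% = reference inhibitor wells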
GDH-TPI counter-2: GDH-TPI coupling enzyme inhibitors, artefact control for M. tuberculosis FBA inhibitor project, biochemical, fluorescence, high throughput; shares compounds with FBA Mtb inh; GDH-TPI coupled enzyme counterscreen; inhibition, % at 1 µM; 5,600 tested, 81% active; AID 652141, 2013; in the data active = inhibition above about 10%
GDH-TPI dose: GDH-TPI coupling enzyme inhibitors, dose response, artefact control for M. tuberculosis FBA inhibitor project, biochemical, fluorescence, IC50; GDH-TPI coupled enzyme assay, artifact counterscreen; IC50, µM; AID 652145, 2013; shares compounds with FBA Mtb inh; 170 tested, 79% active; call rule not given here
Numbers without * were called inactive; . = no result shown; + = active, no number. Cut-off read from the data, not from the text of the source, unless noted: active = inhibition above about 27%; inactive = the rest.

SMILES	Rv3671c protease	UGM FP inh	FadD28 FP inh	Mtb bLac sens	FBA Mtb inh	GDH-TPI counter-1	Mtb FBA confirm	GDH-TPI counter-2	others
Cc1ccc2nc(-c3ccc(NC(=O)CCS(=O)(=O)c4ccccc4)cc3)sc2c1	-16	-1	-3	2	44*	3	-6	-6
COC(=O)C1=CN(c2ccc(OC)cc2)C=C(C(=O)OC)C1c1cccc(F)c1	-4	-2	-3	-10	26	-1	.	.
COc1cc(NC(=O)[C@H]2O[C@@H](n3ccc(N)nc3=O)[C@H](O)[C@@H]2O)cc(OC)c1OC	.	.	-1	.	0	.	.	.
O=C(CCN1C(=O)/C(=C/c2ccc(F)cc2)SC1=S)NCCc1ccc(O)cc1	-132	0	-10	18	-2	14	.	.
CC1(C)Oc2ccc3ccc(=O)oc3c2CC1O (stereo not drawn)	-3	1	-1	-5	78*	27	80*	69*
N#CC(c1ccccc1)C(CC(=O)c1ccccc1)c1ccccc1 (stereo not drawn)	.	.	-3	.	3	-7	.	.
CCCc1cc(=O)oc2c(C)c(OCC(=O)N3CCC[C@@H]3C(=O)O)ccc12	1	1	-1	3	43*	19	55*	45*
CN1CCN(C(=O)c2cc3ccccc3oc2=O)CC1	0	-1	0	-2	2	2	.	.
O=C(CC1(O)C(=O)Nc2ccccc21)c1ccc(-n2cnnn2)cc1 (stereo not drawn)	4	2	-2	2	2	4	.	.
CC(C)Cc1[nH]c(=O)c(C#N)c2c1CCC2	-2	5	-1	-4	52*	29	+	169*
COC(=O)c1cc(C(=O)OC)n(Cc2ccc(Cl)cc2Cl)n1	-3	-5	-3	-6	3	11	.	.
CN(Cc1ccccc1)c1oc(-c2ccco2)nc1C#N	0	0	0	11	67*	16	41*	37*
CC1CCCCN1Cc1c(O)ccc2c(=O)c(-c3ccc(Cl)cc3)coc12 (stereo not drawn)	5	0	0	-3	52*	9	123*	103*
CC(=O)NCCNc1nc2cc(-c3cccc(Cl)c3)sc2c(=O)n1C	.	.	-1	.	6	12	.	.
CC1(C(=O)Nc2cccc(C(F)(F)F)c2)Cc2c(-c3cccc(C(N)=O)c3)ccnc2O1 (stereo not drawn)	.	.	0	.	4	9	.	.
COc1ccc(-n2nc3c(c2NC(=O)COc2cccc(OC)c2)CS(=O)(=O)C3)cc1	0	-3	-1	-12	0	0	.	.
OC(c1cccc(Cl)c1)c1ncc(-c2cccc3ccccc23)[nH]1 (stereo not drawn)	.	.	-5	.	37*	7	146*	103*
CCc1ccc2[nH]c(O)c(N=NC3=NC(=O)CS3)c2c1	1	2	1	31	0	28	.	.
COC(=O)C1=CN(Cc2ccc(OC)c(OC)c2)C=C(C(=O)OC)C1c1ccc(O)cc1	.	1	-1	-1	64*	9	+	+
CCCCC(=O)Nc1cccc(-c2nc3ncccc3o2)c1	1	-2	-3	9	43*	0	-1	-5
COc1ccccc1CCC(=O)Nc1ccc2c(c1)c(=O)n(C)n2Cc1cccc(C(F)(F)F)c1	.	.	0	.	94*	2	+	197*
COc1ccc(-c2cc(C(=O)N3CCN(c4ccccc4O)CC3)c3ccccc3n2)cc1	-4	-3	-1	11	8	7	.	.
CCc1ccccc1NC(=O)c1cnc2scc(C)n2c1=O	1	1	-2	8	-1	1	.	.
Cc1nccc2c1[nH]c1ccc(Br)cc12	-2	5	-2	7	7	9	.	.
COc1cccc(-c2cnc(C(O)c3ccc(C)c(F)c3)[nH]2)c1 (stereo not drawn)	.	.	-2	.	0	12	.	.
SMILES	Rv3671c protease	UGM FP inh	FadD28 FP inh	Mtb bLac sens	FBA Mtb inh	GDH-TPI counter-1	Mtb FBA confirm	GDH-TPI counter-2	others
CCN1C(=O)[C@H]2[C@@H](c3ccc(C)cc3)N[C@]3(CCCN(Cc4ccc(F)cc4)C3=O)[C@H]2C1=O	.	.	-2	.	-2	-5	.	.
Cc1oc2cc(O)ccc2c(=O)c1-c1cnn(-c2ccccc2)c1	-16	1	-3	-7	41*	14	+	+
ClC1(Cl)CC1CSc1nc2ccccc2[nH]1 (stereo not drawn)	0	-1	-3	1	33*	0	88*	85*
N=c1c(C(=O)NCc2ccccc2)cc2c(=O)n3ccccc3nc2n1Cc1ccco1	-2	-1	-5	-3	50*	17	88*	78*
COCCn1c(SCc2ccc(C)cc2)nc2c1c(=O)[nH]c(=O)n2C	1	0	-5	-9	0	-1	.	.
Cn1c(=O)c2cc(NC(=O)Cc3ccccc3F)ccc2n1C/C=C/c1ccccc1	.	.	0	.	62*	9	+	+
CC1CN(C(=O)c2cc(-c3ccc(Cl)s3)nc3ccccc23)CC(C)O1 (stereo not drawn)	1	0	-1	2	65*	14	76*	60*
CC(C)C(N)c1csc(NC(=O)Nc2cccc(Cl)c2)n1 (stereo not drawn)	.	.	-11	.	-1	-6	.	.
CCCOc1c(Br)cc(C2C3=C(CCCC3=O)N(CC)C3=C2C(=O)CCC3)cc1OC	0	0	-6	-3	31*	5	30*	35*
CC1=CC2=NC(=O)CC(C)(C(=O)N(CC(=O)NC3CCCC3)Cc3ccc(Cl)cc3)N2C=C1 (stereo not drawn)	3	-1	-2	-6	58*	-4	115*	122*
